What is called AC50 is the midpoint of the concentration-response curve, whichever way the signal moves.

Values joined by “and” are separate entries in the source; they are usually repeats but may differ in a detail not shown here. Identical values can stand only once. Some compounds were tested as several samples or in several runs, with calls that do not always agree. Active and inactive are the calls of the source. The calls were made as follows: active = hit-call score of the fitted dose curve at least 0.9, where 1 is the maximum; inactive = score below 0.9.

Read-out in this experiment: Matrix Metallopeptidase 9 (MMP9), MMP9 (gene 4318)
Nature of the experiment: BSK_BF4T_MMP9: BioMAP Diversity Plus: BF4T Assay for Matrix Metallopeptidase 9 (MMP9) Biomarker Activity (AID 2284276). Particulars: primary human bronchial epithelial cells with fibroblasts. In short, it runs like this: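 Co-culture of human bronchial epithelial cells and dermal fibroblasts dosed for 24 h; MMP-9 quantified by ELISA and fitted upward versus DMSO. Cytotoxicity monitored in parallel cultures by SRB total-protein staining at the biomarker time point.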
Turning to `COC(F)(C(F)F)C(F)(F)F` (centres undefined), the outcome was inactive.
On the same count and under the same terms, in the case of `OC(O)C(F)(F)C(F)(F)F` it was “inactive”; in that of `O=C(O)CCC(F)(F)C(F)(F)C(F)(F)C(F)(F)C(F)(F)C(F)(F)C(F)(F)F`, “inactive”.
Take `O=S(=O)(Cl)C(F)(F)C(F)(F)C(F)(F)C(F)(F)C(F)(F)C(F)(F)C(F)(F)C(F)(F)F`: the AC50 is 49.2 µM (active) and 47.7 µM (active).
As for `O=S(=O)(O)CCC(F)(F)C(F)(F)C(F)(F)C(F)(F)F`, the result was inactive.
On to `NC(=O)C(F)(F)C(F)(F)C(F)(F)C(F)F`, for which the result was inactive.
As to `C=CC(=O)OCC(F)(F)C(F)(F)C(F)(F)COC(=O)C=C`, the AC50 is 21.5 µM (active) and 21.8 µM (active).
Turning to `O=C(Cl)C(F)(F)C(F)(F)C(F)(F)C(F)(F)C(F)(F)C(F)(F)C(F)(F)F`, the AC50 was 18.7 µM (active) and the outcome was inactive.
`NC(=O)C(F)(F)C(F)(F)C(F)(F)C(F)(F)C(F)(F)C(F)(F)C(F)(F)F`: the outcome was inactive.
On the same count and under the same terms, with `OCC(O)CC(F)(F)C(F)(F)C(F)(F)C(F)(F)F` (centres undefined) the entry was “inactive”.
On the same count and under the same terms, with `FC(F)(F)C(F)(F)C(F)(F)C(F)(F)C(F)(F)C(F)(F)CC[Si](Cl)(Cl)Cl` the entry was “inactive”; with `OCC(F)(F)C(F)(F)C(F)(F)C(F)(F)C(F)(F)C(F)(F)CO`, “inactive”; with `OCC(O)CC(F)(F)C(F)(F)C(F)(F)C(F)(F)C(F)(F)C(F)(F)C(F)(F)C(F)(F)F` (centres undefined), “inactive”.
Still for that read-out and setting: in the case of `NC(=O)C(F)(F)C(F)(F)C(F)(F)F` it was “inactive”; in that of `C=CC(=O)OCC(F)(F)C(F)(F)C(F)(F)C(F)(F)C(F)(F)C(F)(F)C(F)(F)C(F)F`, “inactive”; in that of `O=C(F)C1(F)C(F)(F)C(F)(F)C(F)(F)C(F)(F)C1(F)F`, “inactive”.
`O=S(=O)(OCC(F)(F)F)C(F)(F)C(F)(F)C(F)(F)C(F)(F)F`: the result was inactive.
Same read-out and setting: with `OCC(F)(F)C(F)(F)C(F)(F)CO` the entry was “inactive”; with `CNS(=O)(=O)C(F)(F)C(F)(F)C(F)(F)C(F)(F)C(F)(F)C(F)(F)C(F)(F)C(F)(F)F`, “inactive”.
The same measure, in the same setting: in the case of `O=C(O)C(F)(F)C(F)(F)C(F)(F)OC(F)(C(F)(F)F)C(F)(F)F` it was “inactive”.
Same read-out and setting: with `C[Si](Cl)(Cl)CCC(F)(F)C(F)(F)C(F)(F)C(F)(F)C(F)(F)C(F)(F)F` the entry was “inactive”; with `C=CC(=O)OCCC(F)(F)C(F)(F)C(F)(F)C(F)(F)F`, “inactive”; with `NC(O)(C(F)(F)F)C(F)(F)F`, “inactive”.
Consider `FC(F)(F)C(F)(F)C(F)(F)C(F)(F)C(F)(F)C(F)(F)C(F)(F)CCI`, for which the result was inactive.
Still for that read-out and setting: in the case of `O=S(=O)(O)CCC(F)(F)C(F)(F)C(F)(F)C(F)(F)C(F)(F)C(F)(F)C(F)(F)C(F)(F)F` it was “inactive”.
On the same count and under the same terms, in the case of `O=C(O)C(F)(F)C(F)(F)C(F)(F)OC(F)(F)F` it was “inactive”; in that of `FC(F)(F)C(F)(F)C(F)(F)CC1CO1` (centres undefined), “inactive”; in that of `O=C(Cl)C(F)(F)C(F)(F)C(F)(F)C(F)(F)C(F)(F)C(F)(F)F`, “inactive”.
On the same count and under the same terms, in the case of `C=C(C)C(=O)OCC(F)(F)C(F)(F)C(F)(F)C(F)F` it was “inactive”; in that of `CN(C(=O)C(F)(F)C(F)(F)C(F)(F)F)[Si](C)(C)C`, “inactive”; in that of `NCC(F)(F)C(F)(F)C(F)(F)C(F)(F)C(F)(F)C(F)(F)C(F)(F)C(F)(F)F`, “inactive”.
For the molecule `CO[Si](C)(CCC(F)(F)C(F)(F)C(F)(F)C(F)(F)C(F)(F)C(F)(F)F)OC`, the outcome was inactive.
The same measure, in the same setting: in the case of `NC(=O)C(F)(F)C(F)(F)C(F)(F)C(F)(F)C(N)=O` it was “inactive”.

The values above are taken from PubChem BioAssay (EPA / NIEHS).
